“And” between values parts separate entries of the source, which are not always exact repeats. Equal entries are not always repeated. Records with an inconclusive call do not appear. The source made the active and inactive calls.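 How the source made its calls, unless noted: active means compounds whose cell count with miR-34 switched on is under 0.7 times the count with it off; inactive means the rest.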
How the values were obtained:
[1] = viability loss with induced miR-34 in A549 – imaging, A549 dox-inducible miR-34, nuclei and caspase counts, primary screen (AID 1347080); details: A549 miR-34 inducible, Hoechst nuclei count, 48 h
[2] = blockers of cellular phospholipid synthesis – cell-based, LOPAC library, screen 4, primary screen (AID 1347384; call rule not given here); details: animal cells, phospholipid biosynthesis inhibition screen; at 10 µM
[3] = MELAS cybrid and Rieske KO viability enhancers – cell-based, MELAS cybrids, Rieske KO mouse fibroblasts, CellTiter-Glo, primary screen (AID 1508586;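 active means mean z-score across replicates of 1.96 or higher in either the MELAS or the Rieske mutant cell line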;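 further: z relative to plate mean and SD of compound and empty wells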); details: low glucose
[4] = viability loss in pontine glioma line – cell-based, JHH-DIPG-1, MIPE4.0, CellTiter-Glo, qHTS, dose response (AID 1347062; cut-off not given, nearly all actives have AC50 up to about 27 µM); details: JHH-DIPG-1 viability, CellTiter-Glo ATP luminescence
[5] = growth inhibition of DIPG cells – cell-based, MIPE4.0 library, CellTiter-Glo luminescence, qHTS (AID 1347066; cut-off not given, nearly all actives have AC50 up to about 30 µM;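 further: cells exposed to compound for 48 hours before readout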); details: SU-DIPG-VI viability, CellTiter-Glo ATP luminescence
[6] = JHH-DIPG-1 glioma cell viability, MIPE5.0 library, CellTiter-Glo luminescence, qHTS (AID 1347067; cut-off not given, nearly all actives have AC50 up to about 26 µM;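 further: cells exposed to compound for 48 hours before readout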); details: JHH-DIPG-1 glioma viability, CellTiter-Glo ATP luminescence
[7] = growth inhibition of DIPG cells – cell-based, MIPE5.0 library, qHTS (AID 1347068; cut-off not given, nearly all actives have IC50 up to about 30 µM); details: SU-DIPG-XXV viability
[8] = viability loss in pontine glioma line – cell-based, SU-DIPG-XIII, MIPE5.0, CellTiter-Glo, qHTS, dose response (AID 1347064; cut-off not given, nearly all actives have AC50 up to about 23 µM); details: CellTiter-Glo ATP luminescence
[9] = viability loss in pontine glioma line – cell-based, SU-DIPG-XXV, MIPE5.0, CellTiter-Glo, qHTS, dose response (AID 1347065; cut-off not given, nearly all actives have AC50 up to about 26 µM;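 further: cells exposed to compound for 48 hours before ATP readout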); details: CellTiter-Glo ATP luminescence
[10] = stronger effect = lower value, cell number ratio, induced over uninduced
[11] = measured here: relative caspase fold change +Dox/-Dox
[12] = measured here: total cells with miR-34 induction, stronger effect = lower value
[13] = measured here: total cells without miR-34 induction
[14] = MELAS cybrid survival, CellTiter-Glo 48 h, stronger effect = higher value
[15] = Rieske KO mouse fibroblast survival, CellTiter-Glo 72 h

Structure (SMILES): NC/C=C/C(=O)O
- fold change [1, 10]: 1.01 (inactive)
- fold change [1, 11]: 1.35
- cell count [1, 12]: 10300
- cell count [1, 13]: 10200
- outcome [2]: inactive

Structure (SMILES): O=C(CCCCC(=O)Nc1c(I)cc(I)c(C(=O)O)c1I)Nc1c(I)cc(I)c(C(=O)O)c1I
- fold change [1, 10]: 0.893 (inactive)
- fold change [1, 11]: 1.51
- cell count [1, 12]: 9730
- cell count [1, 13]: 10900
- z-score [3, 14]: 0.645 (inactive)
- z-score [3, 15]: -0.141

Structure (SMILES): C[C@]12C=CC(=O)C=C1CC[C@H]1[C@@H]3C[C@@H](O)[C@](O)(C(=O)CO)[C@@]3(C)C[C@H](O)[C@@]12F
- fold change [1, 10]: 0.938 (inactive) and 0.869 (inactive) and 0.939 (inactive)
- fold change [1, 11]: 0.943 and 0.955 and 1.2
- cell count [1, 12]: 7680 and 5920 and 7610
- cell count [1, 13]: 8190 and 6810 and 8100
- outcome [2]: inactive
- z-score [3, 14]: 0.162 (inactive) and 0.389 (inactive)
- z-score [3, 15]: 0.159 and 0.935

Structure (SMILES): Cc1cc2nc3c(=O)[nH]c(=O)nc-3n(C[C@H](O)[C@H](O)[C@H](O)CO)c2cc1C
- fold change [1, 10]: 0.873 (inactive)
- fold change [1, 11]: 1.61
- cell count [1, 12]: 7920
- cell count [1, 13]: 9080

Structure (SMILES): CC(=O)Nc1ccc(OCC(O)CNC(C)C)cc1 (stereo unspecified)
- fold change [1, 10]: 0.852 (inactive) and 0.959 (inactive)
- fold change [1, 11]: 1.35 and 1.11
- cell count [1, 12]: 8450 and 10300
- cell count [1, 13]: 9920 and 10700
- z-score [3, 14]: 0.00127 (inactive) and -0.285 (inactive)
- z-score [3, 15]: -0.287 and 0.516

Structure (SMILES): CC[C@]12CCCN3CCc4c(n(c5ccccc45)C(=O)C1)[C@@H]32
- fold change [1, 10]: 0.89 (inactive)
- fold change [1, 11]: 1.52
- cell count [1, 12]: 3350
- cell count [1, 13]: 3760
- z-score [3, 14]: 1.02 (inactive)
- z-score [3, 15]: 0.169

Structure (SMILES): CCOC(=O)n1ccn(C)c1=S
- fold change [1, 10]: 0.866 (inactive) and 0.865 (inactive)
- fold change [1, 11]: 1.28 and 0.473
- cell count [1, 12]: 8700 and 8400
- cell count [1, 13]: 10100 and 9710
- z-score [3, 14]: -0.0629 (inactive) and 0.57 (inactive)
- z-score [3, 15]: -0.122 and 0.0161

Structure (SMILES): CC1(C)O[C@@H]2C[C@H]3[C@@H]4CCC5=CC(=O)CC[C@]5(C)[C@@]4(F)[C@@H](O)C[C@]3(C)[C@]2(C(=O)CCl)O1
- fold change [1, 10]: 0.774 (inactive)
- fold change [1, 11]: 1.34
- cell count [1, 12]: 5550
- cell count [1, 13]: 7170
- z-score [3, 14]: 0.0233 (inactive)
- z-score [3, 15]: 1.13

Structure (SMILES): Nc1c2c(nc3ccccc13)CCCC2O (stereo unspecified)
- fold change [1, 10]: 0.95 (inactive) and 0.845 (inactive) and 0.969 (inactive)
- fold change [1, 11]: 0.943 and 1.26 and 0.952
- cell count [1, 12]: 9940 and 8540 and 10300
- cell count [1, 13]: 10500 and 10100 and 10600
- outcome [2]: inactive
- z-score [3, 14]: 1.73 (inactive) and -0.394 (inactive)
- z-score [3, 15]: 0.362 and -0.175

Structure (SMILES): Oc1c(Br)cc(Br)c2cccnc12
- fold change [1, 10]: 0.97 (inactive)
- fold change [1, 11]: 0.803
- cell count [1, 12]: 7880
- cell count [1, 13]: 8120
- z-score [3, 14]: -0.25 (inactive)
- z-score [3, 15]: -0.139

Structure (SMILES): C[C@H]1O[C@@H](n2cc(F)c(=O)[nH]c2=O)[C@H](O)[C@@H]1O
- outcome [4]: inactive
- outcome [5]: inactive
- outcome [6]: inactive
- outcome [7]: inactive
- fold change [1, 10]: 1.04 (inactive) and 0.788 (inactive)
- fold change [1, 11]: 0.632 and 1.14
- cell count [1, 12]: 3620 and 3400
- cell count [1, 13]: 3490 and 4310
- outcome [2]: inactive
- z-score [3, 14]: 0.0159 (inactive)
- z-score [3, 15]: -0.832

Structure (SMILES): COc1cc(N)c(Cl)cc1C(=O)NC1CCN(Cc2ccccc2)CC1
- fold change [1, 10]: 0.86 (inactive)
- fold change [1, 11]: 0.965
- cell count [1, 12]: 7810
- cell count [1, 13]: 9080
- z-score [3, 14]: 0.473 (inactive)
- z-score [3, 15]: 0.069

Structure (SMILES): O=C(O)CCCC[C@@H]1SC[C@@H]2NC(=O)N[C@@H]21
- fold change [1, 10]: 0.845 (inactive)
- fold change [1, 11]: 1.66
- cell count [1, 12]: 8760
- cell count [1, 13]: 10400
- z-score [3, 14]: -0.325 (inactive)
- z-score [3, 15]: -0.214

Structure (SMILES): CO[C@@]1(NC(=O)CSCC#N)C(=O)N2C(C(=O)O)=C(CSc3nnnn3C)CS[C@@H]21
- fold change [1, 10]: 1.01 (inactive) and 0.961 (inactive)
- fold change [1, 11]: 1.5 and 1.13
- cell count [1, 12]: 11000 and 9300
- cell count [1, 13]: 10900 and 9680
- outcome [2]: inactive
- z-score [3, 14]: -0.493 (inactive)
- z-score [3, 15]: -0.322

Structure (SMILES): CC(=O)[C@@]1(O)CC[C@H]2[C@@H]3C[C@H](C)C4=CC(=O)C=C[C@]4(C)[C@@]3(F)[C@@H](O)C[C@@]21C
- fold change [1, 10]: 0.84 (inactive)
- fold change [1, 11]: 1.39
- cell count [1, 12]: 6290
- cell count [1, 13]: 7490
- z-score [3, 14]: -0.955 (inactive)
- z-score [3, 15]: 0.456

Structure (SMILES): C[C@]12CC[C@@H]3c4ccc(O)cc4CC[C@H]3[C@@H]1C[C@@H](O)[C@@H]2O
- outcome [8]: inactive
- outcome [9]: inactive
- outcome [5]: inactive
- AC50 [6]: 23.5 µM (active)
- outcome [7]: inactive
- fold change [1, 10]: 0.957 (inactive) and 0.899 (inactive)
- fold change [1, 11]: 0.729 and 1.36
- cell count [1, 12]: 9380 and 8690
- cell count [1, 13]: 9810 and 9670
- z-score [3, 14]: 0.707 (inactive) and -0.312 (inactive)
- z-score [3, 15]: 0.79 and 0.38
